Laboratory results published in PubChem BioAssay (NCI).
Compounds without any hit were thinned out: in the full panel of roughly 83,000, 20% have a hit.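 Assay: single dose, 48 h. Readout: percent growth (0 = no net growth; negative = cell death). Active: <10.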 Values without a mark were called inactive. Active and inactive are the calls of the source.

How the values were obtained:
Experiment in all cases: NCI-60 one-dose screen, 48 h (100 = growth as untreated, 0 = no growth, -100 = all killed)
Conditions in all cases: 10 µM unless noted
SR leukemia = system: SR leukemia
RPMI-8226 leukemia = system: RPMI-8226 leukemia
OVCAR-8 ovarian = system: OVCAR-8 ovarian
OVCAR-5 ovarian = system: OVCAR-5 ovarian
OVCAR-4 ovarian = system: OVCAR-4 ovarian
SK-OV-3 ovarian = system: SK-OV-3 ovarian
IGROV1 ovarian = system: IGROV1 ovarian
OVCAR-3 ovarian = system: OVCAR-3 ovarian
HS 578T breast = system: HS 578T breast
NCI/ADR-RES ovarian = system: NCI/ADR-RES ovarian

Structure (SMILES) | growth (SR leukemia) | growth (RPMI-8226 leukemia) | growth (OVCAR-8 ovarian) | growth (OVCAR-5 ovarian) | growth (OVCAR-4 ovarian) | growth (SK-OV-3 ovarian) | growth (IGROV1 ovarian) | growth (OVCAR-3 ovarian) | growth (HS 578T breast) | growth (NCI/ADR-RES ovarian)
COc1ccc(NC(=O)Nc2ccc(OCCCCCC(=O)NO)cc2)cc1 | 71.6% | 97.8% | 87.8% | 113% | 122% | 97.1% | 115% | 103% | 94.1% | 99.6%
COc1ccc(C2=CC(c3cc(OC)c(OC)c(OC)c3)n3ncnc3N2)cc1 (stereo not given) | 10.3% | 24.4% | 5.91% (active) | 35% | 41.4% | -7.15% (active) | 22.2% | -41.4% (active) | 27% | 12.8%
CSc1nc(C)c([N+](=O)[O-])c(N)n1 | 96.3% | 78.4% | 100% | 118% | 104% | 85.1% | 110% | 114% | 104% | 102%
COc1ccc(N2CCC(=S)NC2=S)cc1 | 112% | 103% | 99.1% | 104% | 90.1% | 116% | 105% | 103% | 105% | 103%
CCCCCCCCCCCCCOC(=O)c1c(C)[nH]c(/C=C2\N=C(c3ccc[nH]3)C=C2OC)c1C | -10.8% (active) | 11.2% | 18.3% | 44% | 55.8% | 47.4% | 22% | 11.3% | 18% | 22.5%
CC1(C)CC2=C3C=C[C@@H]4[C@@]5(C)CCC(=O)C(C)(C)[C@@H]5CC[C@@]4(C)[C@]3(C)CC[C@@]2(C(=O)O)C[C@H]1O | 24.4% | -7.05% (active) | 32.6% | 74.4% | 24.4% | 1% (active) | 16.5% | 11.6% | 58.1% | 33.3%
O=C(Nc1ncccc1OCc1ccccc1)NC1CCCCCC1 | 61.5% | 68.1% | 104% | 95% | 84.6% | 110% | 89.1% | 89.1% | 105% | 89.7%
Cc1ccc(-c2nc(N3CCNCC3)c3oc(-c4ccc(C)cc4)nc3n2)cc1 | -49.2% (active) | -49.1% (active) | -69% (active) | 78.4% | 11.9% | 86.2% | -77.1% (active) | -94.6% (active) | 99.2% | -28.9% (active)
N#C/C(=C\c1ccc(-c2cccc(C(F)(F)F)c2)o1)c1ccccc1 | 86.3% | 90.9% | 101% | 96.9% | 79% | 84.7% | 59.9% | 95.6% | 86.7% | 101%
COc1ccc(/C(C)=C(\c2ccc(Cl)cc2)c2ccc(OCCN3CCCCC3)cc2)cc1 | -7.55% (active) | 7.75% (active) | 69.6% | 67.9% | 59.9% | 77.5% | 64.5% | 74.9% | 63.6% | 76.8%
CCCCC#Cc1c(I)n(C)c(=O)[nH]c1=O | -35.9% (active) | 19.2% | -12.4% (active) | 80.2% | -80.2% (active) | 95.5% | -92.5% (active) | -90.7% (active) | -6.87% (active) | 85.7%
N#Cc1c(Nc2ccc(N3CCOCC3)cc2)nc(SCC(=O)c2ccc(Br)cc2)nc1-c1ccccc1 | 101% | 111% | 101% | 95.6% | 105% | 95% | 107% | 105% | 105% | 103%
C#CC#CC#CC#CC#CC#CC#CC#CCC1OC[C@H](COC(=O)O[C@@H](C(=O)O[C@H]2C[C@@]3(O)[C@@H](OC(=O)c4ccccc4)[C@@H]4[C@]5(OC(C)=O)CO[C@@H]5C[C@H](O)[C@@]4(C)C(=O)[C@H](OC(C)=O)C(=C2C)C3(C)C)[C@@H](NC(=O)c2ccccc2)c2ccccc2)O1 (stereo not given in full) | 24.6% | 15.4% | 31.4% | 26% | 57.5% | 53.5% | 33.2% | 9.45% (active) | 8.95% (active) | 106%
O=c1c2ccccc2c(=O)c2c1sc1c(=O)c3ccc(O)cc3c(=O)c12 | -16.6% (active) | -38.6% (active) | -11.5% (active) | -74.7% (active) | -90.2% (active) | -92.1% (active) | -24% (active) | -57.1% (active) | -5.23% (active) | -14.1% (active)
